# In article PMC7862700, “An all-to-all approach to the identification of sequence-specific readers for epigenetic DNA modifications on cytosine”:
# Columns and labels:
# Assay in all cases: DAPPL (digital affinity profiling via proximity ligation, sequencing); 10 mM Tris-HCl pH 7.5, 50 mM NaCl, 1 mM DTT, 4% glycerol, room temperature, 30 min; GST-TFs on glutathione beads, 16-mer random dsDNA library, 0.1% formaldehyde crosslink after washing; high values mean tight binding
# FEV = target: T1, FEV (Homo sapiens, UniProt Q99581 1-238); conditions: protein: recombinant; tags: N-terminal GST; dsDNA, one strand shown
# T1 sequence: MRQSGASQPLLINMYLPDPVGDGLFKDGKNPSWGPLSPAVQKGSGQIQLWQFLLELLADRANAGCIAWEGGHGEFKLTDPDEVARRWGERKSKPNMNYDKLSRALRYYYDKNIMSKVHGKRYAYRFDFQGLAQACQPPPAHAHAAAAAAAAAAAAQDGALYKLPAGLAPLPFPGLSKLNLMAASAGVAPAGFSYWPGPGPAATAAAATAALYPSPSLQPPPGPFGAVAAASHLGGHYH
# Outline: (§1)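 Sequencing on an Illumina NextSeq500 followed washing, crosslinking with 0.1% formaldehyde, proximity ligation (BsaI/T4 ligase, 1 h, 37 °C) and PCR amplification of pools that had been incubated for 30 min at room temperature with 200 nmole of a random double-stranded 16-mer DNA library in Tris/NaCl/DTT/glycerol buffer. Each pool held DNA-barcoded human transcription factors, expressed in yeast as GST fusions and captured on glutathione beads, plus a tag-only sample. Binding signal is a hexamer's read frequency for a factor divided by its frequency in the tag-only sample.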
# ETV5 = ETV5 (Homo sapiens, UniProt P41161 1-510); conditions: protein: recombinant; tags: N-terminal GST; dsDNA, one strand shown
# Outline: as §1
# HSF1 = HSF1 (Homo sapiens, UniProt Q00613 1-529); conditions: protein: recombinant; tags: N-terminal GST; chain copies: 3; dsDNA, one strand shown
# Outline: as §1
# SPIC = target: T2, SPIC (Homo sapiens, UniProt Q8N5J4 1-248); conditions: protein: recombinant; tags: N-terminal GST; dsDNA, one strand shown
# T2 sequence: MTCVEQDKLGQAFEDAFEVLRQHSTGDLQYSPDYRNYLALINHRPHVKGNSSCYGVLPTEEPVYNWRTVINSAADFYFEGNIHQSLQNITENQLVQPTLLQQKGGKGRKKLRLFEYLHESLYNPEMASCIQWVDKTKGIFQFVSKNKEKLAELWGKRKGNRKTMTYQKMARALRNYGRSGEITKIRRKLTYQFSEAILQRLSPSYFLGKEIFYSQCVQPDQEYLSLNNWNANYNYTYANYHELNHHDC
# Outline: as §1
# ELF4 = ELF4 (Homo sapiens, UniProt Q99607 1-663); conditions: protein: recombinant; tags: N-terminal GST; dsDNA, one strand shown
# Outline: as §1
# ELK4 = target: T3, ELK4 (Homo sapiens, UniProt P28324-2 1-405); conditions: protein: recombinant; tags: N-terminal GST; dsDNA, one strand shown
# T3 sequence: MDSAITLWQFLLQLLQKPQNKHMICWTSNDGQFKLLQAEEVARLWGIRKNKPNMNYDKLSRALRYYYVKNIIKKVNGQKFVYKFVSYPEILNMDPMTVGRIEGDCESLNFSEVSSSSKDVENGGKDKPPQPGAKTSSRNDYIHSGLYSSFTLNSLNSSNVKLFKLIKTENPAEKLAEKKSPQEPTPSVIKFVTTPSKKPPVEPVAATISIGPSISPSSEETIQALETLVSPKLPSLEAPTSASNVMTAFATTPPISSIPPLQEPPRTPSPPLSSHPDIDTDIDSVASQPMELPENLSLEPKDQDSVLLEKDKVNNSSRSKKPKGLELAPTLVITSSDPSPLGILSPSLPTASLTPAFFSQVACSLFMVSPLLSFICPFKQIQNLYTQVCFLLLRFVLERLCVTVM
# Outline: as §1
# ETV2 = target: T4, ETV2 (Homo sapiens, UniProt O00321 1-342); conditions: protein: recombinant; tags: N-terminal GST; dsDNA, one strand shown
# T4 sequence: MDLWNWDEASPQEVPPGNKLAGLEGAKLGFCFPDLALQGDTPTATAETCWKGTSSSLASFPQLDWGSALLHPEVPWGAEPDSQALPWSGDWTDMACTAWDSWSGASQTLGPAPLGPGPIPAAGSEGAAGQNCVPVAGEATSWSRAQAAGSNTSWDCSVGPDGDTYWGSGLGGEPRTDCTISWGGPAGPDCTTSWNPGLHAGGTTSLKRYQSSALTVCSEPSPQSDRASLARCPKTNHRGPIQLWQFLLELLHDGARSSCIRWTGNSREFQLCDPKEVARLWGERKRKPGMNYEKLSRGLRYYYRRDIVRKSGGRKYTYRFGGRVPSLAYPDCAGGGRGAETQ
# Outline: as §1
# ELF3 = target: T5, ELF3 (Homo sapiens, UniProt P78545 1-371); conditions: protein: recombinant; tags: N-terminal GST; dsDNA, one strand shown
# T5 sequence: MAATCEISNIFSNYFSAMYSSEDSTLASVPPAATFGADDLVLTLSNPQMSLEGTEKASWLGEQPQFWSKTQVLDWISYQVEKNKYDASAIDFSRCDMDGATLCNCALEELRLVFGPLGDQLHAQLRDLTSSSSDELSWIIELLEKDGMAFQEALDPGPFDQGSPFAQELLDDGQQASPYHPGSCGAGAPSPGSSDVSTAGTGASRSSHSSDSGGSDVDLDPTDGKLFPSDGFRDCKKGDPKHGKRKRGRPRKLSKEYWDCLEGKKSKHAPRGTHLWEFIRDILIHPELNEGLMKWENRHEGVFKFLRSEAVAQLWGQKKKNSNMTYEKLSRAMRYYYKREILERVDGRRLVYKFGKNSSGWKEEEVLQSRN
# Outline: as §1
# ETV1 = ETV1 (Homo sapiens, UniProt P50549 1-477); conditions: protein: recombinant; tags: N-terminal GST; dsDNA, one strand shown
# Outline: as §1
# ERF = target: T6, ERF (Homo sapiens, UniProt P50548 1-548); conditions: protein: recombinant; tags: N-terminal GST; dsDNA, one strand shown
# T6 sequence: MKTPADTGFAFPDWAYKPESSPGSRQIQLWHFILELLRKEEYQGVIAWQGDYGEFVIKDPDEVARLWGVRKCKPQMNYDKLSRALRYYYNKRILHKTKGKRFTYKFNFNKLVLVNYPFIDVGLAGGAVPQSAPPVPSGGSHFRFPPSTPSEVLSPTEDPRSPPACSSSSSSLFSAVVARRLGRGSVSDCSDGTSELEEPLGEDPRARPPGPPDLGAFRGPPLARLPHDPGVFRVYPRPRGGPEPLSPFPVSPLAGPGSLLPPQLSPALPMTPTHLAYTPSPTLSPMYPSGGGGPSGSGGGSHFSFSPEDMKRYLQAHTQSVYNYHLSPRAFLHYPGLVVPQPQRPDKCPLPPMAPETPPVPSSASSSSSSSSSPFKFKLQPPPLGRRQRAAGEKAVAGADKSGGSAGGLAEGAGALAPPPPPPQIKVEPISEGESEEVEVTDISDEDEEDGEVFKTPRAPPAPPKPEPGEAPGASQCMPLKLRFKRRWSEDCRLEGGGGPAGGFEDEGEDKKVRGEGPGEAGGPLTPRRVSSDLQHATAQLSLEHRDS
# Outline: as §1
# ETV3L = target: T7, ETV3L (Homo sapiens, UniProt Q6ZN32 1-361); conditions: protein: recombinant; tags: N-terminal GST; dsDNA, one strand shown
# T7 sequence: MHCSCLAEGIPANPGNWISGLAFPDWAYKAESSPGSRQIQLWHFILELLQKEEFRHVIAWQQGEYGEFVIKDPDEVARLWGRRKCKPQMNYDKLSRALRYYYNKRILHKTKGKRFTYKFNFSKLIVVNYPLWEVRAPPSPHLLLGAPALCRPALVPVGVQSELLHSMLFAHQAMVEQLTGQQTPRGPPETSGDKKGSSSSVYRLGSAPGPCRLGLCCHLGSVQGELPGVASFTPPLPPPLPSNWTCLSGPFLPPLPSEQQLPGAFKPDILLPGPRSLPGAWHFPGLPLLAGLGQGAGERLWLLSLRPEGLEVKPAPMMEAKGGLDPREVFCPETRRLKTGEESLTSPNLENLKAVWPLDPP
# Outline: as §1
# ETS2 = target: T8, ETS2 (Homo sapiens, UniProt P15036 1-469); conditions: protein: recombinant; tags: N-terminal GST; dsDNA, one strand shown
# T8 sequence: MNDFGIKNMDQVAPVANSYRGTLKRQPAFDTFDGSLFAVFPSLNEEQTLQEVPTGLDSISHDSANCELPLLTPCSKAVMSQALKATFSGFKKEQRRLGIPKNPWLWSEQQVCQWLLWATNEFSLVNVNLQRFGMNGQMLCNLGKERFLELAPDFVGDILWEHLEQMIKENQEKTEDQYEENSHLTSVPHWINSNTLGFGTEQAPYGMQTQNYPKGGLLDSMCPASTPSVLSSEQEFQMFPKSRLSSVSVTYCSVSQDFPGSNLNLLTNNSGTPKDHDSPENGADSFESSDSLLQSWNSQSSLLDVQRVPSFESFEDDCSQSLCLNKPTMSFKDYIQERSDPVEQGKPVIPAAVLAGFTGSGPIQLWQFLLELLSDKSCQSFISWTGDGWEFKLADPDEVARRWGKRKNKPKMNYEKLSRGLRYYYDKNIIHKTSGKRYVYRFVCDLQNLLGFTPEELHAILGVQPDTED
# Outline: as §1
# SPDEF = target: T9, SPDEF (Homo sapiens, UniProt O95238 1-335); conditions: protein: recombinant; tags: N-terminal GST; dsDNA, one strand shown
# T9 sequence: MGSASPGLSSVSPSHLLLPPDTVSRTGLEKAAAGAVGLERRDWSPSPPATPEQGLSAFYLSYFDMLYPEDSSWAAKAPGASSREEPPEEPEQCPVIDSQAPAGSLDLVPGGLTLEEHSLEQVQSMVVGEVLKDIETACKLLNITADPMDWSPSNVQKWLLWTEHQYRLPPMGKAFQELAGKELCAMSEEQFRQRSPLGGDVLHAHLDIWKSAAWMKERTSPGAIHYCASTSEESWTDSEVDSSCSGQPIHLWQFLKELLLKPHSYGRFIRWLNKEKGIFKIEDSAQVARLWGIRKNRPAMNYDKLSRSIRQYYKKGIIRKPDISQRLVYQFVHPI
# Outline: as §1
# ETV7 = target: T10, ETV7 (Homo sapiens, UniProt Q9Y603 1-341); conditions: protein: recombinant; tags: N-terminal GST; dsDNA, one strand shown
# T10 sequence: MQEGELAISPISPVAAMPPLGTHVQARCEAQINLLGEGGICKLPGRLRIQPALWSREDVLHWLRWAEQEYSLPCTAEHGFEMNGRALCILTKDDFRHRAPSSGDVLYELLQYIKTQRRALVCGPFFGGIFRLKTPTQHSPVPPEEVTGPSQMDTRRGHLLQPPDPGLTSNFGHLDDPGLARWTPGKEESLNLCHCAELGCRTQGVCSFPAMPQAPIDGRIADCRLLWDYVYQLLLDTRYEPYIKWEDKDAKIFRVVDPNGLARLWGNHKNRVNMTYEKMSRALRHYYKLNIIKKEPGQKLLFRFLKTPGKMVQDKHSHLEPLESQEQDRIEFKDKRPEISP
# Outline: as §1
# ELF5 = target: T11, ELF5 (Homo sapiens, UniProt Q9UKW6-2 1-255); conditions: protein: recombinant; tags: N-terminal GST; dsDNA, one strand shown
# T11 sequence: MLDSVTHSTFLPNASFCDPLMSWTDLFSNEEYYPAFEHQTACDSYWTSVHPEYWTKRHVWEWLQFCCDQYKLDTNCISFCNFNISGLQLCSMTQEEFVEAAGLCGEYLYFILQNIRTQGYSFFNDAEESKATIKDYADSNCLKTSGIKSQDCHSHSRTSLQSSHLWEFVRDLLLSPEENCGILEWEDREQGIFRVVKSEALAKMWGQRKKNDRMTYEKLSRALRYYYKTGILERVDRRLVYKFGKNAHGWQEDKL
# Outline: as §1
# ETV3 = target: T12, ETV3 (Homo sapiens, UniProt P41162-2 1-143); conditions: protein: recombinant; tags: N-terminal GST; dsDNA, one strand shown
# T12 sequence: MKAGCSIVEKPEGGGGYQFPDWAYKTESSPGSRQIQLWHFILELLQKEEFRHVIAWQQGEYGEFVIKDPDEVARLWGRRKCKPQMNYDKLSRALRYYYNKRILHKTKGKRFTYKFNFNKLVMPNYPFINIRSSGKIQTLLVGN
# Outline: as §1
# ETV6 = ETV6 (Homo sapiens, UniProt P41212 1-452); conditions: protein: recombinant; tags: N-terminal GST; dsDNA, one strand shown
# Outline: as §1
# HSF1, sequence (Q00613 whole entry): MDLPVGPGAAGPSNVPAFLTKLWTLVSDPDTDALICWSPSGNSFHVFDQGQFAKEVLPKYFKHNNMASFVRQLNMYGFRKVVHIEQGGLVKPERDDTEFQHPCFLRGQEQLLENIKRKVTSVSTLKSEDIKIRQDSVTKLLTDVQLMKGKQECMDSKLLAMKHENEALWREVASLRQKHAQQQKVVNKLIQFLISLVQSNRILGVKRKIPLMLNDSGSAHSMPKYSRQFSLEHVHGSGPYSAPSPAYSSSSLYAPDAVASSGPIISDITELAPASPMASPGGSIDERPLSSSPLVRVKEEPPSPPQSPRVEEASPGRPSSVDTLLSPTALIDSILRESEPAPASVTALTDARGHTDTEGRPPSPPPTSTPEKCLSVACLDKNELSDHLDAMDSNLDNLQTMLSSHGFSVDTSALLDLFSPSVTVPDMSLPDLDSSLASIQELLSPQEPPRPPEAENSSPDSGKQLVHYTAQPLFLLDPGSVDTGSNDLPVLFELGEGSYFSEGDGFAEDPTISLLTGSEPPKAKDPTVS
# ETV5, sequence (P41161 whole entry): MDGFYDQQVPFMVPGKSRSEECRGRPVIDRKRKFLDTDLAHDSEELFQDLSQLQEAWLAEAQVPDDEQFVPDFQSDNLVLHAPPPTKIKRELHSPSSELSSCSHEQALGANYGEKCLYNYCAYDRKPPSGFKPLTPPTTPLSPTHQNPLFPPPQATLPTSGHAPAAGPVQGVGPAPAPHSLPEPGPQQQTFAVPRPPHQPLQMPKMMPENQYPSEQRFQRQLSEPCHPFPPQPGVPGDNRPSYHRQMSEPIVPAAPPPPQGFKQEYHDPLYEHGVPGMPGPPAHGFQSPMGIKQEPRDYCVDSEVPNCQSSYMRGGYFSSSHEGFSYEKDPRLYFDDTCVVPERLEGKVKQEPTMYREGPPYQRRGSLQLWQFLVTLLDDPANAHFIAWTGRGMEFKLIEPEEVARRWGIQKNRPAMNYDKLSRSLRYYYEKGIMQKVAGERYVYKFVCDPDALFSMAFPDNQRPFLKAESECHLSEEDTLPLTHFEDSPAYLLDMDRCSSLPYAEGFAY
# ETV1, sequence (P50549 whole entry): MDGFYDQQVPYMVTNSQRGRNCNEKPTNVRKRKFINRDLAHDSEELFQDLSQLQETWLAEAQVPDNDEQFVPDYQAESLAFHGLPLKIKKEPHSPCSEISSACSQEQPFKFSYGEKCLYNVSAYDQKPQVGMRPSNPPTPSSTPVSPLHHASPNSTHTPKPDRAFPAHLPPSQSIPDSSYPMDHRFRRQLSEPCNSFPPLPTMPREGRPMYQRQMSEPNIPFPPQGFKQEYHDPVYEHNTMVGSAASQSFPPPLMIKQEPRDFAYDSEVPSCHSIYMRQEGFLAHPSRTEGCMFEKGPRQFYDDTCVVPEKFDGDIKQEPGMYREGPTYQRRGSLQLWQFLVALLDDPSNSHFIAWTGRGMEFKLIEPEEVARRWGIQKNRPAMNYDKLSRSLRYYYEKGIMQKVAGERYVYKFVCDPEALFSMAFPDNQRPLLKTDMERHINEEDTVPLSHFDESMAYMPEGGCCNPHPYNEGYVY
# ELF4, sequence (Q99607 whole entry): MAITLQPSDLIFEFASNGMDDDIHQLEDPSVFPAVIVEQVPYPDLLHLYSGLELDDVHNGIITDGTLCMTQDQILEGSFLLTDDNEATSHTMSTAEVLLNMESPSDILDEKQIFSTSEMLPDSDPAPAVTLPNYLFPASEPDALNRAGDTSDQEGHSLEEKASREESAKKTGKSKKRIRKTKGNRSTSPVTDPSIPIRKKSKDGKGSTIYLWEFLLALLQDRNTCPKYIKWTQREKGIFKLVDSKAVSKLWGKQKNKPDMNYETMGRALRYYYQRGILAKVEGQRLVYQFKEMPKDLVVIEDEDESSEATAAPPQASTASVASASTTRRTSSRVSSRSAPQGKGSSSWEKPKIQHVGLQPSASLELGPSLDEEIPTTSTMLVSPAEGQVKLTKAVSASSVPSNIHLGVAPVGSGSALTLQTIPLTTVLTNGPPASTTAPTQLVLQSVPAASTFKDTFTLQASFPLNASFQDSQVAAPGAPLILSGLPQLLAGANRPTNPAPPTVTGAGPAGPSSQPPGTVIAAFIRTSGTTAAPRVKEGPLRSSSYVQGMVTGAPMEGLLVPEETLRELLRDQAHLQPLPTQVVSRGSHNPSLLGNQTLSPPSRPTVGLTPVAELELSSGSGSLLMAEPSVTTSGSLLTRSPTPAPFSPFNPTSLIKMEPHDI
# ETV6, sequence (P41212 whole entry): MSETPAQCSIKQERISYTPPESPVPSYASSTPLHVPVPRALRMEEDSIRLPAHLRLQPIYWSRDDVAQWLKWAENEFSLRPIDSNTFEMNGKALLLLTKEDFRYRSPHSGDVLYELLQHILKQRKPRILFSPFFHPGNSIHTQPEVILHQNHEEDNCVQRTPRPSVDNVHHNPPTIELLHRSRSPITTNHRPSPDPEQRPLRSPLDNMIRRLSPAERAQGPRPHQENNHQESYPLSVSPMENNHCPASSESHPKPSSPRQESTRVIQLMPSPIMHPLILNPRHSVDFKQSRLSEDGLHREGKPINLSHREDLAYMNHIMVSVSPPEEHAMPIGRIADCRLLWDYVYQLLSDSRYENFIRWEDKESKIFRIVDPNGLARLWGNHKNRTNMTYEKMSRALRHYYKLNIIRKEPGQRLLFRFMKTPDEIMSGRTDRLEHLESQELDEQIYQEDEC
Sequence,binding signal (FEV),binding signal (ETV5),binding signal (HSF1),binding signal (SPIC),binding signal (ELF4),binding signal (ELK4),binding signal (ETV2),binding signal (ELF3),binding signal (ETV1),binding signal (ERF),binding signal (ETV3L),binding signal (ETS2),binding signal (SPDEF),binding signal (ETV7),binding signal (ELF5),binding signal (ETV3),binding signal (ETV6)
GGAAAT,"4 fold enrichment (6-mer frequency, TF over GST control)","3.05 fold enrichment (6-mer frequency, TF over GST control)","1.29 fold enrichment (6-mer frequency, TF over GST control)","2.47 fold enrichment (6-mer frequency, TF over GST control)","2.4 fold enrichment (6-mer frequency, TF over GST control)","2.13 fold enrichment (6-mer frequency, TF over GST control)","2.4 fold enrichment (6-mer frequency, TF over GST control)","2.74 fold enrichment (6-mer frequency, TF over GST control)","2.69 fold enrichment (6-mer frequency, TF over GST control)","2.42 fold enrichment (6-mer frequency, TF over GST control)","2.66 fold enrichment (6-mer frequency, TF over GST control)","2.75 fold enrichment (6-mer frequency, TF over GST control)","2.56 fold enrichment (6-mer frequency, TF over GST control)","2.56 fold enrichment (6-mer frequency, TF over GST control)","3.68 fold enrichment (6-mer frequency, TF over GST control)","2.88 fold enrichment (6-mer frequency, TF over GST control)","3.32 fold enrichment (6-mer frequency, TF over GST control)"
CGACAT,"1.31 fold enrichment (6-mer frequency, TF over GST control)","1.26 fold enrichment (6-mer frequency, TF over GST control)","1.07 fold enrichment (6-mer frequency, TF over GST control)","1.32 fold enrichment (6-mer frequency, TF over GST control)","1.32 fold enrichment (6-mer frequency, TF over GST control)","1.3 fold enrichment (6-mer frequency, TF over GST control)","1.26 fold enrichment (6-mer frequency, TF over GST control)","1.42 fold enrichment (6-mer frequency, TF over GST control)","1.37 fold enrichment (6-mer frequency, TF over GST control)","1.34 fold enrichment (6-mer frequency, TF over GST control)","1.22 fold enrichment (6-mer frequency, TF over GST control)","1.32 fold enrichment (6-mer frequency, TF over GST control)","1.4 fold enrichment (6-mer frequency, TF over GST control)","1.23 fold enrichment (6-mer frequency, TF over GST control)","1.33 fold enrichment (6-mer frequency, TF over GST control)","1.37 fold enrichment (6-mer frequency, TF over GST control)","1.42 fold enrichment (6-mer frequency, TF over GST control)"
